Screens from PubChem BioAssay.
MCF10A rerep: induces DNA re-replication in MCF 10a normal breast cells | Potency, µM (titrated, usually from 46.1 µM), without a hit: at the highest dose activity, positive = re-replication, actives largely listed as activators | MCF 10A DNA re-replication, Hoechst nuclear intensity, 48 h | AID 624296 | 2.9% of 350,000 active; also: % of control where 0% means no effect; nearly all actives have a fitted effect of over 50% in size
KB-3-1 cytotox: kills parental KB-3-1 adenocarcinoma cells; KB-3-1 viability, CellTiter-Glo ATP luminescence, 72 h; Potency, µM (titrated, usually from 46.1 µM), actives largely listed as cytotoxic; 1.4% of 400,000 active; AID 1347075; also: % is scaled to controls: 0 for no effect and ±100 for the full control effect; nearly all actives have a fitted effect of over 60% in size
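Cytotoxicity measured as CellTiter-Glo luminescence after 72 h at 37 C. Compound titrations were pinned onto drug-naive KB-3-1 parental adenocarcinoma cells grown in DMEM with 10% FBS, and normalized data fitted to concentration-response curves.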
SW480 rerep: inducers of DNA re-replication in SW480 colon cancer cells; SW480 DNA re-replication, Hoechst DNA content imaging, 48 h; Potency, µM (top dose mostly 46.1 µM), for the others: top-dose re-replication activation, hits mostly activators; 1.8% of 340,000 active; AID 624297; also: % of control where 0% means no effect; nearly all actives have a fitted effect of over 55% in size
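Image-based DNA-content assay: after two days of treatment, nuclei were labelled with the DNA dye Hoechst and imaged, and hits were compounds raising the count of nuclei showing high fluorescence intensity.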
PINK1 expr mod: modulators of PINK1 expression. Potency, µM (highest dose often 76.6 µM), inactives show top-dose activation (PINK1 increase), usual class: activators. 0.2% of 410,000 active. AID 624263. PINK1 immunofluorescence, high-content cytometry, 24 h; active = well fitted activation curve with a large enough effect; inconclusive = small, poorly fitted or top-dose-only effect; cell line not stated here; also: % of control where 0% means no effect; nearly all actives have a fitted effect of over 65% in size
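Measures PINK1 amount and localization on or inside mitochondria by immunofluorescence. Stable cells get compounds at 5 concentrations for 24 hours before fixation and staining; CCCP controls included.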
KB-V1 MDR tox: KB-V1 MDR subline cytotoxicity; 3.4% of 400,000 active; KB-V1 MDR cells viability, CellTiter-Glo, 72 h; Potency, µM (top dose mostly 46.1 µM), actives largely listed as cytotoxic; also: % is scaled to controls: 0 for no effect and ±100 for the full control effect; nearly all actives have a fitted effect of over 60% in size
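Compound-treated KB-V1 multidrug-resistant cells, 72 h, 37 degrees C; viability by CellTiter-Glo. Fitted qHTS curves give the values.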
ALOX12 inh: blocks human arachidonate 12S-lipoxygenase; purified 12hLO, xylenol orange hydroperoxide absorbance; 1.1% of 580,000 active; Potency, µM (top dose mostly 108 µM), inactives show at the top dose activity change, negative = inhibition, actives largely listed as inhibitors; P18054; also: % is scaled to controls: 0 for no effect and ±100 for the full control effect
Target sequence (P18054 whole entry, looked up): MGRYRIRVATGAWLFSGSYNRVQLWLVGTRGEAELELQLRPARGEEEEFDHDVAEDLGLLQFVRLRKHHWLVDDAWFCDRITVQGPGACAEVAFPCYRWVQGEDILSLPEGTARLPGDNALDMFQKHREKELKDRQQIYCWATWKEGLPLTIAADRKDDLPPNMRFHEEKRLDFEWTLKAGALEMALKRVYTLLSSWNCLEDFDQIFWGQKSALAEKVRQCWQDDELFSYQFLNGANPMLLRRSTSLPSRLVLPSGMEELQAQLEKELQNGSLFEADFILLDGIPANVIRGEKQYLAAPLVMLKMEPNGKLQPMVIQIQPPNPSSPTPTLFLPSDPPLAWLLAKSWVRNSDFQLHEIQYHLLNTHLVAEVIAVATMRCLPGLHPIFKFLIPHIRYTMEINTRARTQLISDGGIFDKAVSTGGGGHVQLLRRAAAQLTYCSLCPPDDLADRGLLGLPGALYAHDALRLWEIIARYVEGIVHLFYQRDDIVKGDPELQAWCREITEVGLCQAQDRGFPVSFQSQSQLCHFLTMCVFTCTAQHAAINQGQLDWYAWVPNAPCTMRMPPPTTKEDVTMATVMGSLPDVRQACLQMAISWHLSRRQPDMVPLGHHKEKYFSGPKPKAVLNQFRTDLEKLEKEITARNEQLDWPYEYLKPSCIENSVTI
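Purified human 12hLO at 150 nM in 25 mM Hepes, 0.01% Triton X-100, pH 7.0, preincubated 15 min at room temperature with compound. Reaction started with 40 uM arachidonic acid, 30 min at room temperature. Hydroperoxide measured by Fe-xylenol orange, 573/405 nm absorbance ratio.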
Numbers without * were called inactive; ! = not confirmed by another sample; [ ] = dose if it differs, or a comment. A selection: hits, their analogues and other compounds. The true share with any hit is near 5.8%. Unless noted, calls follow the shape of the dose curve; as a rule, active = well fitted curve in the direction sought with a large enough effect; inconclusive = small, poorly fitted or top-dose-only effect, or another doubt; inactive = no such curve, though single readings can be large; an effect the other way counts as inactive or inconclusive. Potency is read from the fitted curve at half-maximal effect.

COc1ccc(-c2nc(SC(C)C(=O)NCC(C)C)n[nH]2)c(OC)c1 (configuration not stated) was read as ALOX12 inh -25%.
`O=C(Cc1ccc(F)cc1)N1CCC(c2nn(-c3ccc(Cl)cc3)c(=O)[nH]2)CC1` gave ALOX12 inh 28µM*.
Screening COc1ccc(C)cc1Nc1n[n+](-c2ccccc2)c(-c2c(OC)ccc3ccccc23)s1 returned MCF10A rerep inconclusive, KB-3-1 cytotox 18µM*, SW480 rerep 1%[9.22 µM], PINK1 expr mod inconclusive, KB-V1 MDR tox inconclusive and ALOX12 inh inconclusive.
For CCC1=C/C(=C/c2sc3ccccc3[n+]2CC)CC(C)(C)C1 the results were MCF10A rerep inconclusive, KB-3-1 cytotox inconclusive, SW480 rerep inconclusive, PINK1 expr mod 13%, KB-V1 MDR tox inconclusive and ALOX12 inh inconclusive.
Screening COc1cc(OC)nc(NC(=O)CN2CCN(c3ccc(F)cc3)CC2)n1 returned MCF10A rerep 5%, KB-3-1 cytotox inactive, SW480 rerep -12%, PINK1 expr mod 3%[38.3 µM], KB-V1 MDR tox 23µM* and ALOX12 inh 5%.
Screening CSc1nc2ccc(S(=O)(=O)NC3CCCCC3)cc2s1 returned MCF10A rerep 2%, KB-3-1 cytotox inconclusive, SW480 rerep -9%, PINK1 expr mod 6%, KB-V1 MDR tox 16µM* and ALOX12 inh inconclusive.
For CC(=O)OC1CC(c2cc(C(C)(C)C)c(O)c(C(C)(C)C)c2)=NO1 (configuration not stated) the results were MCF10A rerep inconclusive, KB-3-1 cytotox inactive, SW480 rerep 15µM*, PINK1 expr mod 10%, KB-V1 MDR tox inconclusive and ALOX12 inh 0%.
COc1ccc(CCN(Cc2cccs2)S(=O)(=O)c2ccc(-n3cnnn3)c(OC)c2)cc1OC was read as MCF10A rerep -10%, KB-3-1 cytotox inactive, SW480 rerep 0%, PINK1 expr mod 2%[38.3 µM], KB-V1 MDR tox 2.6µM* and ALOX12 inh 0%.
For CCN(CC)C(=O)CN1C(=O)C2(OCC(C)(C)CO2)c2ccccc21 the results were MCF10A rerep 2%, KB-3-1 cytotox inactive, SW480 rerep 3%, PINK1 expr mod 1%, KB-V1 MDR tox 16µM* and ALOX12 inh 1%.
`Brc1ccc2[nH]c3c(c2c1)CCCC3=NCc1ccccc1` gave ALOX12 inh -3%.
`CCc1nc2c(c(-c3ccc(O)cc3)n1)CCN(Cc1ccccc1C(F)(F)F)CC2` gave ALOX12 inh -2%.
For CC(C)(C)c1ccc(C(=O)NC(Nc2ccc(Br)cc2)C(Cl)(Cl)Cl)cc1 (configuration not stated) the results were ALOX12 inh 28%.
For CC(=O)c1cccc(Nc2nc(-c3cccc(C)c3)nc3ccccc23)c1 the results were KB-3-1 cytotox inactive, PINK1 expr mod 5%, KB-V1 MDR tox inactive and ALOX12 inh 6.3µM*.
CCC1CN(C(=O)c2ccc3nc(-c4ccccc4)cn3c2)CCN1C(C)C (configuration not stated) was read as ALOX12 inh 18%.
CN1CC[C@]23c4ccccc4N[C@H]1[C@]21CCN(C)[C@H]3Nc2ccccc21 was read as MCF10A rerep -28%, KB-3-1 cytotox inactive, SW480 rerep -20%, PINK1 expr mod 1%, KB-V1 MDR tox inactive and ALOX12 inh -13%.
Screening c1ccc(CNCCCNCCCCNCCCNCc2ccccc2)cc1 returned MCF10A rerep 6.5µM*, KB-3-1 cytotox inconclusive, SW480 rerep inconclusive, PINK1 expr mod -2%, KB-V1 MDR tox inconclusive and ALOX12 inh -15%.
O=[N+]([O-])c1ccc(/C=C/C2=NN(c3ccccc3)C(c3ccco3)C2)o1 (configuration not stated) was read as MCF10A rerep 3%, KB-3-1 cytotox 7.3µM*, SW480 rerep -5%, PINK1 expr mod 14%, KB-V1 MDR tox inconclusive and ALOX12 inh 157%.
`Cn1nc(C(=O)NCCc2cccs2)c2ccccc2c1=O` gave ALOX12 inh 6%.
Screening Cc1ccc(NS(=O)(=O)c2ccc3c(c2)NC(=O)CCS3)c(Br)c1 returned MCF10A rerep 0%, KB-3-1 cytotox inconclusive, SW480 rerep 6%, PINK1 expr mod 0%, KB-V1 MDR tox 23µM*! and ALOX12 inh inconclusive.
`NNC(=S)Nc1ccc(Br)cc1` gave ALOX12 inh 7.1µM*.
`O=C(NC1CCN(c2cc(-c3cccs3)[nH]n2)C1)c1cc2ccccc2[nH]1` (configuration not stated) gave ALOX12 inh -4%.
COc1ccc(C2SCCN2C(=S)Nc2ccc(Cl)cc2)cc1 (configuration not stated) was read as MCF10A rerep -2%, KB-3-1 cytotox inconclusive, SW480 rerep 4%, PINK1 expr mod 6%, KB-V1 MDR tox 23µM* and ALOX12 inh -20%.
Screening Cc1cccc(CNc2ncnc3ccc(-c4ccc5c(c4)OCCO5)cc23)c1 returned MCF10A rerep inconclusive, KB-3-1 cytotox 8.2µM*, SW480 rerep 21%, PINK1 expr mod 22µM*, KB-V1 MDR tox inactive and ALOX12 inh 50µM*.
For CCC(=O)N1CCc2nn(Cc3ccccc3)c(=O)n2CC1 the results were ALOX12 inh 47%.
`CCOc1cc(N2CCOCC2)c(OCC)cc1NC(=O)CSc1ncccn1` gave MCF10A rerep -5%, KB-3-1 cytotox inactive, SW480 rerep -27%, PINK1 expr mod -1%, KB-V1 MDR tox inconclusive and ALOX12 inh 1%.
